The list is not random: actives were taken first. Their share in the collection is about 5.7%.
rCAG binder: binders of r(CAG) RNA repeats, primary screen, biochemical, fluorescence; r(CAG) RNA repeat, TO-PRO-1 dye displacement fluorescence; inhibition, % at 3 µM; hit rate 1.3% among 370,000; AID 651821, 2012;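 active = inhibition above the plate cutoff, the mean of all test compounds on that plate plus 3 SD, cut at about 35% in these data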;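 note: higher means more dye released from RNA so lower well fluorescence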
FAS TE block: FAS thioesterase domain inhibitors, primary screen, biochemical, fluorescence intensity, uHTS. Fatty acid synthase (Homo sapiens), P49327. recombinant FAS-TE, OMFH fluorogenic substrate, fluorescence endpoint. inhibition, % at 15 µM. hit rate 0.67% among 360,000;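 active = compounds whose normalised, plate-corrected inhibition of enzyme fluorescence in the single-dose primary screen is 50% or more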
Target sequence (P49327 whole entry, looked up, the tested form may be a part): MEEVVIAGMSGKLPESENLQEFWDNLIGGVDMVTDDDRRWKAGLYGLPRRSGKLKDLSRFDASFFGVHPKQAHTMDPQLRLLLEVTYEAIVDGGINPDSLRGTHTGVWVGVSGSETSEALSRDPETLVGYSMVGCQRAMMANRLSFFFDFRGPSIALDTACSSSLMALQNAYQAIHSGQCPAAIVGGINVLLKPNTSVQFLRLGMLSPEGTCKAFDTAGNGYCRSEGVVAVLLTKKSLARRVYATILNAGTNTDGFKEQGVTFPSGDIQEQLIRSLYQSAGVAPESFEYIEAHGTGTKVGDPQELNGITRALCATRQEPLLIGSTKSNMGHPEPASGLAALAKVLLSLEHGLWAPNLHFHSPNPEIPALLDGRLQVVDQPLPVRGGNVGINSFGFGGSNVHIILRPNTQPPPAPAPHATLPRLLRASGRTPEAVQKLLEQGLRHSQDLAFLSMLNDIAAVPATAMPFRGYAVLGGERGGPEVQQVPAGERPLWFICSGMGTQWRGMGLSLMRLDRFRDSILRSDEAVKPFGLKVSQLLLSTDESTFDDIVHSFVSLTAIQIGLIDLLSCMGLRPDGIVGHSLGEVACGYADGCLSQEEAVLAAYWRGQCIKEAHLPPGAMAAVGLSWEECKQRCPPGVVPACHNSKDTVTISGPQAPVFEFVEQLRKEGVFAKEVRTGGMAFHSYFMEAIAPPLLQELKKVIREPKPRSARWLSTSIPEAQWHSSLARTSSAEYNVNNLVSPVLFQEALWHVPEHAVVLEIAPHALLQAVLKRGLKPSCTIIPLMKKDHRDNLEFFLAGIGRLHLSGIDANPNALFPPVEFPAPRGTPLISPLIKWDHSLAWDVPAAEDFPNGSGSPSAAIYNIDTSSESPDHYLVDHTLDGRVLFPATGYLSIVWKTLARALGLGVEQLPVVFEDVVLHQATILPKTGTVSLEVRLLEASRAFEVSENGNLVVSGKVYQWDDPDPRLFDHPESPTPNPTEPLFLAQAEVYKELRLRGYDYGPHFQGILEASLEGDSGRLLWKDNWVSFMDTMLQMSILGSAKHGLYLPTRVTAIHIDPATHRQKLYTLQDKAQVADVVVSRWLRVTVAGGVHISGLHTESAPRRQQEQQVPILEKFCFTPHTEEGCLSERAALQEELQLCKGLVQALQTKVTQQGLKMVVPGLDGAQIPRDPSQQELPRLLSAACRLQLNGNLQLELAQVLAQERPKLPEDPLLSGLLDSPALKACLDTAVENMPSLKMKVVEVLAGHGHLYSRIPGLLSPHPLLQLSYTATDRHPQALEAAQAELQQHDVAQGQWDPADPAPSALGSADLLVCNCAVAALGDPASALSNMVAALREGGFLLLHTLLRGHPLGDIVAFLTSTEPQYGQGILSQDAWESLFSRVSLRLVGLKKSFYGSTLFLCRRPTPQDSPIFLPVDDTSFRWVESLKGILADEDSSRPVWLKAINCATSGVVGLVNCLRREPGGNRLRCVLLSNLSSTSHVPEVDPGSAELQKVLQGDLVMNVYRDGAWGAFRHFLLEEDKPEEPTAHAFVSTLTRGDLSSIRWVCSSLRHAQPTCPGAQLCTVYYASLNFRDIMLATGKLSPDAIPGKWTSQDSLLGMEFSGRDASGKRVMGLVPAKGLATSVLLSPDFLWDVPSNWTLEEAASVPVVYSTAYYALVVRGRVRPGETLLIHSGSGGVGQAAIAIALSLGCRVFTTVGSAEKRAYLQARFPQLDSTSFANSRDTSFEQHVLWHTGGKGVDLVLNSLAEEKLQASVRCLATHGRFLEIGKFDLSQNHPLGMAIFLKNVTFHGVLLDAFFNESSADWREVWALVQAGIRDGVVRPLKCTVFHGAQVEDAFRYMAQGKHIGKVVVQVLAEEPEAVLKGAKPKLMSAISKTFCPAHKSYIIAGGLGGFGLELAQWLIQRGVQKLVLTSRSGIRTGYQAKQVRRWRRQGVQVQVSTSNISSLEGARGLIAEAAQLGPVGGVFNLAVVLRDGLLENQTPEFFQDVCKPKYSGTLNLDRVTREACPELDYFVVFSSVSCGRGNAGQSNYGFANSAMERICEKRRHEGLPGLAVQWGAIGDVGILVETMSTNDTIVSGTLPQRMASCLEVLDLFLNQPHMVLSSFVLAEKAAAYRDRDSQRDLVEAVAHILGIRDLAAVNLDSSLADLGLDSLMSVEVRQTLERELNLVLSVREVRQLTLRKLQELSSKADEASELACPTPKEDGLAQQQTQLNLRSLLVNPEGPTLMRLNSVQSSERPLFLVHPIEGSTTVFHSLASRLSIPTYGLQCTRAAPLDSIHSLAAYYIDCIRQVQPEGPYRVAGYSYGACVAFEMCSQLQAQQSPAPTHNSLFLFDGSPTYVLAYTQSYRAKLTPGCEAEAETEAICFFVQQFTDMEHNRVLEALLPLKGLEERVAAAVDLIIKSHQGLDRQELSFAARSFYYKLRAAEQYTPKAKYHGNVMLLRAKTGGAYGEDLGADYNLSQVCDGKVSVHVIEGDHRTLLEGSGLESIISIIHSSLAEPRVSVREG
NR3A LBD binder: binders of NR3A ligand-binding domain, primary screen, biophysical, differential scanning fluorimetry, uHTS | Glutamate receptor ionotropic, NMDA 3A (GRIN3A) ligand-binding domain | NR3A LBD differential scanning fluorimetry, Tm shift; 0% = protein alone, 100% = glycine-bound protein | Tm shift relative to glycine control, % at 25 µM | hit rate 2.5% among 340,000 | AID 1259313, 2017;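 active = melting temperature shift of at least 10% of the positive control shift, at one fixed dose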
Myeloid diff 2: induction of myeloid progenitor differentiation, primary screen, cell-based, flow cytometry, MLPCN library. AID 624256, 2012. hit rate 1% among 360,000. calls only at 10 µM. ER-HoxA9 myeloid progenitors, lysozyme-GFP differentiation;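 active = normalized GFP-positive differentiation at or above the plate's own cutoff, the solvent-only control mean plus 3 SD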;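 note: cells exposed to compound for four days before flow analysis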
MPTP block: mitochondrial permeability transition pore inhibitors, primary screen, biochemical, isolated mouse mitochondria, absorbance; Ca2+ swelling absorbance, 30 min; hit rate 1.4% among 360,000; AID 602449, 2012; inhibition, % at 10 µM;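 active = inhibition of 50% or more, scaled per plate between neutral and stimulator controls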
rCAG binder conf: small molecules binding CAG repeat RNA – biochemical, fluorescence, confirmation | shares compounds with rCAG binder | r(CAG) RNA repeat, TO-PRO-1 dye displacement fluorescence | inhibition, % at 3 µM | hit rate 70% among 4,300;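 active = inhibition above a per-plate cutoff, the mean inhibition of sample wells plus 3 SD, cut at about 35% in these data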;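 note: loss of TO-PRO-1 fluorescence as compound displaces dye from 1x1 AA loop RNA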
DNA CAG counter: displacement of TO-PRO-1 from CAG DNA duplex, counter-screen for rCAG RNA repeat binder project, biochemical, fluorescence, TO-PRO-1 dye, d(CAG) DNA oligo; shares compounds with rCAG binder; d(CAG) DNA oligo TO-PRO-1 dye displacement; inhibition, % at 3 µM; hit rate 94% among 4,300; AID 652068, 2013;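 active = inhibition above its plate's cutoff, the mean test-well inhibition plus 3 SD, cut at about 4.8% in these data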;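 note: hits displace the dye from DNA and so lower well fluorescence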
Each line names hits and unclear results; the compound was inactive in the other large screens (follow-up assays come after a bar, where shown).

Cc1cc(NC(=O)CN(C)CC(=O)Nc2ccc(F)c(F)c2F)no1	none
CC1(C(=O)NS(=O)(=O)c2ccc(Cl)cc2)CCN1C(=O)Cc1cccc2ccccc12 (configuration not stated)	rCAG binder 46 (no result: NR3A LBD binder) | rCAG binder conf inactive | DNA CAG counter 7.6
Cc1ccc(C)c(OCC(=O)Nc2ccc(S(=O)(=O)Nc3onc(C)c3C)cc2)c1	rCAG binder 48 | rCAG binder conf 46 | DNA CAG counter 13
CCc1c(-c2ccccc2)ncn1Cc1cccc(-c2ccccc2)c1	none (no result: FAS TE block, NR3A LBD binder)
CN1CCN(C(=O)c2cc3c(c(-c4cccc(-c5cc6ccccc6o5)c4)n2)[C@H](CCO)N(S(=O)C(C)(C)C)C3)CC1 (some centres not stated)	none (no result: NR3A LBD binder)
CCC1CCCCN1S(=O)(=O)c1ccc(NC(=O)CSc2ncccc2C(=O)O)cc1 (configuration not stated)	rCAG binder 38.5 | rCAG binder conf inactive | DNA CAG counter 10.8
COC(=O)c1cc2c(c3c4cc(OC)ccc4n(S(=O)(=O)c4ccc(F)cc4)c13)C(=O)N(C)C2	none (no result: FAS TE block, NR3A LBD binder, Myeloid diff 2, MPTP block)
COc1ccc(CN(CCN2CCOCC2)C(=O)c2ccc(F)cc2Cl)cc1OC	none (no result: FAS TE block, NR3A LBD binder, Myeloid diff 2, MPTP block)
COc1ccc(CCC(=O)Nc2ccc(C)c([N+](=O)[O-])c2)cc1	none
COc1ccc(C2C(C(=O)Nc3cc(Cl)ccc3F)CCC(=O)N2c2ccc(OC)cc2)cc1 (configuration not stated)	none (no result: FAS TE block, NR3A LBD binder, Myeloid diff 2, MPTP block)
COc1ccc(OC)c(NC(=O)CN(c2ccc(C)cc2)S(=O)(=O)c2c(C)noc2C)c1	none
CC(C)N(Cc1ccccc1)C(=O)COC(=O)/C=C/c1cnc2ccccc2n1	none
O=C(O)CC(C(=O)O)N1C(=O)/C(=C/c2ccc(-c3nc4ccccc4s3)o2)SC1=S (configuration not stated)	rCAG binder 62.3 | rCAG binder conf 53.5 | DNA CAG counter 19.4
CCc1ccc(Nc2nnc(SCC(=O)Nc3ccc(C(=O)O)cc3)s2)cc1	rCAG binder 36.5 | rCAG binder conf inactive | DNA CAG counter 5.0
O=C(Nc1ccc(C(=O)O)cc1)/C(=C/c1ccc2c(c1)OCO2)NC(=O)c1cccc(Br)c1	rCAG binder 50.2 | rCAG binder conf 40.9 | DNA CAG counter 10.1
CCNc1ccc(Br)cc(C(=O)/C=C/c2ccccc2Cl)c1=O	rCAG binder 46.4 | rCAG binder conf inactive | DNA CAG counter 14.9
COc1cc(C2C(C#N)=C(N)Oc3c2ccc2ccccc32)ccc1OCC(=O)Nc1cccc(C)c1 (configuration not stated)	rCAG binder 53 | rCAG binder conf inactive | DNA CAG counter 11
Cc1ccc([C@H]2C(C(=O)O)=CC[C@@H](c3ccc(C)cc3)N2S(=O)(=O)c2ccc(C)cc2)cc1	rCAG binder 76 | rCAG binder conf 67 | DNA CAG counter 30
O=C(O)c1ccc(NS(=O)(=O)c2ccc3c(c2)C2C=CCC2C(c2ccccc2F)N3)cc1 (configuration not stated)	rCAG binder 87.8 | rCAG binder conf 61.2 | DNA CAG counter 27.1
COC(=O)c1c(NC(=O)/C=C/c2ccco2)sc2c1CCC2	none
COc1ccc(-c2cc(C(=O)Nc3ccc(S(=O)(=O)Nc4ncccn4)cc3)c3ccccc3n2)cc1	rCAG binder 58 | rCAG binder conf 56 | DNA CAG counter 22
CCOC1=C2[C@@H](CN(S(=O)(=O)c3ccccc3)[C@H]2c2ccccc2)[C@H]2C(=O)N(c3ccccc3)C(=O)[C@H]2C1	none (no result: NR3A LBD binder)
Cc1noc(NS(=O)(=O)c2ccc(NC(=O)CSc3nc4c(cc3C#N)CCCCC4)cc2)c1C	rCAG binder 42 | rCAG binder conf inactive | DNA CAG counter 8.2
O=C(c1ccc([N+](=O)[O-])s1)N1CCc2ccccc2C1	none
CCOc1ccccc1C(=O)Nc1ccc(S(=O)(=O)Nc2cc(OC)nc(OC)n2)cc1	rCAG binder 50.9 | rCAG binder conf inactive | DNA CAG counter 7.6
CCOC(=O)C1=CCN(S(=O)(=O)c2cccc(Cl)c2)C1c1cccc(Br)c1 (configuration not stated)	none (no result: FAS TE block, NR3A LBD binder, Myeloid diff 2, MPTP block)

Screening data from PubChem BioAssay.
